Test results reported in PubChem BioAssay (NCI).
This is part of a sample that, as a whole, favours compounds with a hit. Of some 79,000 tested, about 15% had one in any assay. Cut-off read from the data, not from the text of the source: active = growth inhibition above about 70%; inactive = the rest. Where a SMILES comes first, the peptide text is derived from it. [ ]: non-standard residue; d: D form. The star is where a group is joined. ξ: configuration not given here. ξD = NC(CC(=O)O)C(=O)O; Boc = CC(C)(C)OC(=O)*; Aib = CC(C)(N)C(=O)O; OBn = c1ccc(CO*)cc1

Legend:
[1] = NCI Yeast Anticancer Drug Screen. Data for the rad50 strain (AID 155);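 note: 0% = growth of vehicle-only cultures of the same strain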; conditions: S. cerevisiae rad50 strain growth inhibition; at 50.0 µM; active compounds read high
Method in brief: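 Inhibition values express reduced yeast growth in compound-treated cultures relative to vehicle-treated controls.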

[2] = NCI Yeast Anticancer Drug Screen. Data for the mec2-1 strain (AID 157); conditions: S. cerevisiae mec2-1 strain, at 50.0 µM, active compounds read high
Method in brief: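 Test agents were screened against the mec2-1 yeast strain, with defined DNA repair or cell cycle alteration. Growth was scored as inhibition against vehicle-only controls.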

[3] = NCI Yeast Anticancer Drug Screen. Data for the sgs1 mgt1 strain (AID 161);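 note: 0% = growth of cultures given vehicle only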; conditions: S. cerevisiae sgs1 mgt1 strain, at 50.0 µM, active compounds read high
Method in brief: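 Inhibition of yeast growth, normalised to vehicle-treated controls, is reported for a strain bearing genetic alterations in DNA damage repair.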

[4] = NCI Yeast Anticancer Drug Screen. Data for the cln2 rad14 strain (AID 165);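 note: 0% = growth equal to vehicle treated cultures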; conditions: S. cerevisiae cln2 rad14 strain, at 50.0 µM, active compounds read high
Method in brief: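 Growth of compound-exposed yeast (cln2 rad14 genotype) measured and expressed as inhibition relative to vehicle.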

[5] = NCI Yeast Anticancer Drug Screen. Data for the bub3 strain (AID 167); conditions: S. cerevisiae bub3 mutant strain, at 50.0 µM, active compounds read high
Method in brief: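 Steps: expose the mutant yeast strain to compound; grow alongside vehicle-treated cultures; measure growth; express inhibition against the vehicle cultures.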

[6] = NCI Yeast Anticancer Drug Screen. Data for the mlh1 rad18 strain (AID 175); conditions: S. cerevisiae mlh1 rad18 strain growth inhibition; at 50.0 µM; active compounds read high
Method in brief: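 In this whole-cell yeast screen, a strain with altered DNA damage repair is challenged with compound, and its growth is measured against matched vehicle-treated controls.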

Measured: growth inhibition

CC(=O)OCC1OCOC2C(COC(C)=O)OCOC12 (configuration not stated)
inactive: [1] 3.55% | [2] 2.6% | [3] -8.15% | [4] -24.4% | [5] 3.85% | [6] -8.5%

CC(C)OC(=O)C(=O)Nc1cccc(Cl)c1
inactive: [1] -3.45% | [2] -14.1% | [3] -29.5% | [4] -65.8% | [5] -15.3% | [6] -2.5%

O=C1C[C@@H]2[C@@H](CCC23CCCC3)N1
inactive: [1] 17.8% | [2] 12.9% | [3] -9.75% | [4] 20.4% | [5] 15.2% | [6] 20.6%

Cc1cc2c(C)nn(Cc3ccccc3)c2c(C(=O)O)c1C
inactive: [1] 10.6% | [2] 7.05% | [3] 1.15% | [4] 2.95% | [5] 9.95% | [6] 26.8%

CCN(CC)CCNC1=CC(=S)NC(C)(C)C1
inactive: [1] -13.7% | [2] 10.6% | [3] -2.6% | [4] -4.2% | [5] -1.9% | [6] -6.05%

CCC(C)NC(=O)/C(=C\c1ccccc1O)NC(=O)c1ccccc1 (configuration not stated)
inactive: [1] -30.1% | [2] -35.6% | [3] -2.25% | [4] -5.65% | [5] -4.3% | [6] -4.45%

Cc1ccccc1/C=C1/N=C(c2ccccc2)OC1=O
inactive: [1] -27.3% | [2] -17.4% | [3] -19.7% | [4] 0.9% | [5] -14.4% | [6] -6.85%

O=[N+]([O-])c1cn(CCNc2c3ccccc3nc3ccccc23)cn1
inactive: [1] 17.4% | [2] -5.35% | [3] 20.4% | [4] 10.6% | [5] -3.85% | [6] 16.8%

O=C1OC(=O)C2=C1CCC2
inactive: [1] -5% | [2] -14.1% | [3] -20.4% | [4] 13.3% | [5] 3.85% | [6] -12.4%

Cc1nc2c(sc3ccccc3n2C)c2nc3c(sc4ccccc4n3C)c(C)c12
inactive: [1] -3.95% | [2] -4.2% | [3] 1.45% | [4] -24.4% | [5] -2.6% | [6] 15.1%

COCCc1c2ccccc2cc2ccccc12
inactive: [1] 24.9% | [2] 3.2% | [3] 10.4% | [4] 7.65% | [5] -22.1% | [6] 17.8%

COc1cc(C2C3=C(CCC3=O)Oc3cc4c(cc32)OCO4)cc(OC)c1OC (configuration not stated)
inactive: [1] 2.55% | [2] 17.1% | [3] -12.2% | [4] 2.05% | [5] -4.55% | [6] 1.8%

Cc1cc2nc(CC(O)c3nc4cc(C)c(C)cc4[nH]3)[nH]c2cc1C (configuration not stated)
inactive: [1] 6.9% | [2] -12.9% | [3] -5.1% | [4] 5.1% | [5] -4.9% | [6] 5.8%

O=S(=O)(OCC1CC2C=CC1C2)c1ccc(Br)cc1 (configuration not stated)
inactive: [1] -15.6% | [2] 7.45% | [3] -3.7% | [4] 6.85% | [5] 54.9% | [6] 3.65%

N#CCCN(CCC#N)C(Cc1cn(CCC#N)cn1)C(=O)O (configuration not stated)
inactive: [1] -8.5% | [2] 6.35% | [3] 4.95% | [4] -13.2% | [5] 5.35% | [6] 10.8%

Cc1cc(-n2cnc3c(N(CCO)CCO)ncnc32)ccc1[N+](=O)[O-]
inactive: [1] 10.1% | [2] -8.5% | [3] -3.95% | [4] -1.9% | [5] 0.5% | [6] -5.8%

C=C(S(=O)(=O)CC)S(=O)(=O)CC
inactive: [1] 28.9% | [2] -7.75% | [3] -3.8% | [4] -53% | [5] -6.5% | [6] 4.4%

O=C1OCc2c1cc1cc3c(cc1c2-c1ccc2c(c1)OCO2)OCO3
inactive: [1] 2.1% | [2] -36.1% | [3] 3.4% | [4] 4.8% | [5] -19.2% | [6] 3.85%

S=C(N1CCN(c2ccc(Cl)c(Cl)c2)CC1)N1CCN(c2ccc(Cl)c(Cl)c2)CC1
inactive: [1] 7.8% | [2] 22.2% | [3] 27.9% | [4] 12% | [5] 5.55% | [6] 20.2%

C=C1c2ccccc2N(S(=O)(=O)c2ccc(C)cc2)C12CCCCC2
inactive: [1] 3.9% | [2] 14.6% | [3] -10.2% | [4] -3.2% | [5] -0.7% | [6] -6%

CC1(C)OC2OC(CI)C3OC(C)(C)OC3C2O1 (configuration not stated)
inactive: [1] 5.7% | [2] 2.8% | [3] -1.75% | [4] 34.5% | [5] 12.6% | [6] -1.45%

COC(=O)CCC(=O)Nc1cc(Cl)c(Cl)cc1Cl
inactive: [1] -14.1% | [2] 8.15% | [3] 6.55% | [4] 1.15% | [5] 9.3% | [6] -7.4%

O=S(=O)(O)c1ccccc1O
inactive: [1] -0.1% | [2] -3.35% | [3] -2.75% | [4] -44.4% | [5] -19.9% | [6] 1.95%

CCC[CH2][Ge]([CH2]CCC)([CH2]CCC)[O]C(=O)CCl
inactive: [1] -14.2% | [2] 31.7% | [3] -4.75% | [4] -52.9% | [5] -13.2% | [6] 31.9%

COC(=O)Nc1nc2ccc(C3c4c(n[nH]c4C)CC(C)(O)C3C(C)=O)cc2[nH]1 (configuration not stated)
inactive: [1] 20.4% | [2] 3.85% | [3] -7.3% | [4] -6.5% | [5] 0.45% | [6] 10.6%

CSc1nc(NC2OC(CO)C(O)C(O)C2O)c(I)c(=O)n1C (configuration not stated)
inactive: [1] 3.15% | [2] 1.85% | [3] -5.3% | [4] -6.25% | [5] -1.75% | [6] 27.7%

NC(CSS(=O)(=O)O)=NCCSS(=O)(=O)O
inactive: [1] -20.4% | [2] -12.4% | [3] -3.45% | [4] 7.45% | [5] -2.4% | [6] 3.95%

CC(=O)NCc1cc2c3c(c1)CCCN3CCC2
inactive: [1] 6% | [2] -7.15% | [3] 4.15% | [4] -32.5% | [5] 0.1% | [6] -4.8%

CCOC(=O)NC(=O)c1cn(CCCOC(=O)CCCCCCCCCCC(=O)OCCCn2cc(C(=O)NC(=O)OCC)c(=O)n(C)c2=O)c(=O)n(C)c1=O
inactive: [1] -22.3% | [2] 8.3% | [3] -24.6% | [4] 15.3% | [5] -2.35% | [6] -19.4%

CC(=NCc1ccccc1)c1c(C)cc(=O)n(-c2ccccc2)c1O
inactive: [1] -12.8% | [2] -6.45% | [3] -6.15% | [4] -70.5% | [5] -24.8% | [6] -12%

O=[N+]([O-])c1ccc2c(c1)/C(=N/O)CCC2
inactive: [1] 0.5% | [2] -0.55% | [3] 1.05% | [4] -86.4% | [5] -15.8% | [6] 4.05%

c1cc2nc(c1)CSCCCCCCCSC2
inactive: [1] 2.05% | [2] 45% | [3] 30.2% | [4] -3.45% | [5] 52.4% | [6] 23.2%

CC(C)(C)OC(=O)NC(CC(=O)OCc1ccccc1)C(=O)NC(C)(C)C(N)=O (configuration not stated) (Boc-[ξD](OBn)-[Aib]-NH2)
inactive: [1] 5.25% | [2] 11.8% | [3] 2% | [4] 26.6% | [5] 23.4% | [6] -19.8%

Cc1ccc(S(=O)(=O)SCC(=O)c2ccc(Br)cc2)cc1
inactive: [1] 27.4% | [2] -15.4% | [3] 29.1% | [4] 16.6% | [5] 4.35% | [6] 9.85%

Nc1c(Br)cc2c(c1Br)C(=O)c1ccccc1-2
inactive: [1] 3.95% | [2] 8.8% | [3] 23.6% | [4] 8.8% | [5] 15.2% | [6] -0.05%

O=C1c2ccccc2C(=O)c2c1oc1c2ccc2ccccc21
inactive: [1] -8.15% | [2] 7% | [3] -4.35% | [4] -16.1% | [5] -5.25% | [6] 8.5%

O=[N+]([O-])c1ccc(Cl)cc1N/N=C/c1ccnc2ccccc12
inactive: [1] -53.4% | [2] -56.1% | [3] -28.6% | [4] -15.1% | [5] -17.4% | [6] -54.9%
